Reference: paper PMC12670160, “A drug-repurposing screen of FDA- and EMA-approved drugs identifies two NF-κB inhibitors active against eumycetoma” (Journal of Antimicrobial Chemotherapy, 2025)
Where a name gives a salt, the structure may show the parent alone. Read-outs that look alike come from different tables or passages of the source. Out of some 5,300 compounds screened, about 130 (2.5%) showed an effect of 50% or more. What follows is part of a selection rich in strong results, with near analogues and random picks from the rest. Peptide text beside a SMILES is read from it.

Test system: M. mycetomatis strain mm55
Settings: primary screen, metabolic activity vs growth control, 96 h, 2 µM, inhibitor

SMILES | % viability | % viability (Madurella mycetomatis metabolic activity at 2µM (%))
O=C1CCCCCCCCCCCCCCO1 [ONC0002133, oxacyclohexadecan2one] | 71.7% | –
CCCCCCCCCCCCCCCC(=O)OC[C@H](O)[C@H]1OC(=O)C(=O)C1O (stereo partly shown) [ONC0004072, ascorbyl palmitate] | 135.5% | –
Oc1cc2c(cc1O)C(Cc1cccc3ccccc13)NCC2 (stereo not shown) [ONC0001928, ys49] | 88.3% | –
Cc1ccc(S(=O)(=O)/C=C/C#N)cc1 [bay117082] | 112.1% | –
Cc1cccc(-c2[nH]c(C(C)(C)C)nc2-c2ccc3c(c2)OCO3)n1 [ONC0005219, sb505124] | 129% | –
[N-]=[N+]=N[C@]1(CO)O[C@@H](n2ccc(N)nc2=O)[C@H](O)[C@@H]1O [ONC0001768, r1479] | 81.29% | –
C=CCN(C)CCCCCCOc1ccc(C(=O)c2ccc(Br)cc2)c(F)c1 [ONC0001825, ro 488071 fumarate] | 29.93% | –
O=c1c2ccccc2nc2n1CCc1c-2[nH]c2ccccc12 [ONC0004955, rutaecarpine rutecarpine] | 80.68% | –
CC(C)C[C@H](NC(=O)CN(C)C(=O)[C@H](Cc1ccccc1)NC(=O)[C@H](Cc1ccccc1)NC(=O)[C@H](CCC(N)=O)NC(=O)[C@H](CCC(N)=O)NC(=O)[C@@H]1CCCN1C(=O)[C@H](CCCCN)NC(=O)[C@@H]1CCCN1C(=O)[C@@H](N)CCCNC(=N)N)C(=O)N[C@@H](CCS(C)(=O)=O)C(N)=O [ONC0003648, sar9meto211substance p] | 64.96% | –
c1cc(OCCN2CCCCC2)cc(-c2n[nH]c3ccc(-c4nc[nH]n4)cc23)c1 [ONC0000900, cc401 hydrochloride] | 73.26% | –
C/C=C/C1=C(C(=O)O)N2C(=O)[C@@H](NC(=O)[C@H](N)c3ccc(O)cc3)[C@H]2SC1 [ONC0004213, cefprozil] | 75.17% | –
O=C1c2ccccc2-c2c(NCCc3ccccc3)c(=O)[nH]c3cccc1c23 [ONC0001816, brd7389] | 84.69% | –
N[C@@H](CC(=O)N1CCn2c(nnc2C(F)(F)F)C1)Cc1n[nH]c2c(F)c(F)ccc12 [ONC0001660, pk44 phosphate] | 33.36% | –
C[S+]([O-])CCCCN=C=S (stereo not shown) [ONC0003262, sulforaphane] | 49.62% | –
CCCN1CCO[C@@H]2c3cc(O)ccc3OC[C@H]21 [ONC0000309, pd128907] | 42.57% | –
CCn1c(-c2nonc2N)nc2cnc(Oc3cccc(NC(=O)c4ccc(OCCN5CCOCC5)cc4)c3)cc21 [ONC0002474, gsk269962] | 46.2% | –
CNC[C@H](O)c1cccc(O)c1 [ONC0000459, lphenylephrine hydrochloride] | 72.58% | –
C[C@@H](O[C@H]1OCCN(Cc2nc(O)n(P(=O)(O)O)n2)[C@H]1c1ccc(F)cc1)c1cc(C(F)(F)F)cc(C(F)(F)F)c1 [ONC0004322, fosaprepitant dimeglumine salt] | 108.4% | –
CN1c2c(nc(N)[nH]c2=O)NC[C@@H]1CNc1ccc(C(=O)N[C@@H](CCC(=O)O)C(=O)O)cc1 [ONC0002220, levomefolate calcium] | 182.5% | –
CN1C/C=C/CCOc2cccc(c2)-c2ccnc(n2)Nc2cccc(c2)C1 [ONC0001026, sb1317] | 86.64% | –
CC(=O)NC1=NN(C(C)=O)C(C)(c2ccccc2)S1 (stereo not shown) [ONC0002658, k858] | 49.67% | –

SMILES | % viability | % viability (Madurella mycetomatis metabolic activity at 2µM (%))
NC(Cc1ccc(O)cc1)C(=O)O (stereo not shown) [ONC0003385, dltyrosine] | 63.01% | –
CC(=O)O[C@@H]1CC[C@@]2(C)C(CC[C@]3(C)C2C(=O)C=C2[C@@H]4[C@@H](C)[C@H](C)CC[C@]4(C)CC[C@]23C)[C@@]1(C)C(=O)O (stereo partly drawn) [ONC0003387, acetyl11ketobetaboswellicacid] | 70.79% | –
CC(C)(C)c1cc(C=C(C#N)C#N)cc(C(C)(C)C)c1O [ONC0004560, tyrphostin 9 sf 6847] | 1.693% | –
CN(C)CC/C=C1/c2ccccc2COc2ccc(CC(=O)O)cc21 [ONC0004990, olopatadine hydrochloride opatanol] | 101% | –
Clc1ccc(C(Cn2ccnc2)OCc2ccsc2Cl)c(Cl)c1 (stereo not shown) [Tioconazole] | 3.335% | –
Cn1cnc(=N)c2nc[nH]c21 [ONC0004721, 3methyladenine 3ma] | 115.8% | –
C[C@]12C=CC(=O)C=C1CCC1C2[C@@H](O)C[C@@]2(C)C1CC[C@]2(O)C(=O)CO (stereo partly shown) [ONC0005351, prednisolone] | 112.6% | –
COc1cc(-n2c(S)nc3ccccc3c2=O)c(Cl)cc1Cl [ONC0004315, mdivi1] | 127.2% | –
Clc1ccc(COC(Cn2ccnc2)c2ccc(Cl)cc2Cl)c(Cl)c1 (stereo not shown) [Miconazole nitrate] | 2.05% | –
Clc1ccc(CCC(Cn2ccnc2)Sc2c(Cl)cccc2Cl)cc1 (stereo not shown) [ONC0005620, butoconazole] | 76.6% | –
CC(=O)[C@@]12OC(C)(c3ccccc3)O[C@@H]1C[C@H]1[C@@H]3CCC4=CC(=O)CC[C@]4(C)[C@H]3CC[C@@]12C (stereo partly shown) [ONC0002369, algestoneacetophenide] | 99.76% | –
CCOC(=O)Nc1c[n+](N2CCOCC2)no1 [ONC0000636, molsidomine] | 75.33% | –
C/C(=N\NC(=N)N)c1cc(NC(=O)CCCCCCCCC(=O)Nc2cc(/C(C)=N/NC(=N)N)cc(/C(C)=N/NC(=N)N)c2)cc(/C(C)=N/NC(=N)N)c1 [ONC0003851, semapimod] | 78.92% | –
CCCCCCCNS(=O)(=O)c1cccc2c(Cl)cccc12 [ONC0003431, sc10] | 68.77% | –
O=C1NC(=O)/C(=C\c2cccc(C(F)(F)F)c2)S1 [ONC0004444, smi4a] | 130.7% | –
CC(C)CC1NC(=O)C(C(C)C)NC(=O)C2CCCN2C(=O)C(CC(=O)O)NC(=O)C(Cc2c[nH]c3ccccc23)NC1=O (stereo not shown) [ONC0004583, bq123] (cyclo(DPVLW); configuration not given here) | 106.9% | –
O=C(NCc1cccc(O)c1)Nc1nc(-c2ccncc2)cs1 [ONC0005121, rki1447] | – | 69.4%
N=C(N)/N=C(\N)N1CCOCC1 [ONC0005372, moroxydine hydrochloride] | 114.7% | –
CC(=O)Nc1ccc(C(=O)NC(C)(C)C)cc1 [ONC0002880] | 98.46% | –
Clc1ccc(C(Cn2ccnc2)OCc2csc3c(Cl)cccc23)c(Cl)c1 (stereo not shown) [ONC0005215, sertaconazole nitrate] | 82% | –
CC(=O)N[C@@H](CSSC[C@H](NC(C)=O)C(=O)O)C(=O)O [ONC0002807, nnü¾Œ“ ¼ü¾˜³ ¼diacetyllcystine] | 85.92% | –

SMILES | % viability | % viability (Madurella mycetomatis metabolic activity at 2µM (%))
C[C@@H]1NC(C)(C)CO[C@@]1(O)c1cccc(Cl)c1 [ONC0001157, radafaxine hydrochloride] | 85.48% | –
COC(=O)[C@H](NC(=O)c1cc(-c2ccccc2)nc2ccccc12)c1ccccc1 [ONC0001501, sb218795] | 80.75% | –
CCOC(=O)c1ccc(NC2CCCCC2)c(N)c1 [ONC0000320, ferrostatin1] | 39.11% | –
O=C(O)c1ccccn1 [ONC0003765, picolinicacid] | 105.8% | –
N=C(N)NCCC[C@@H](N)C(=O)O [ONC0004802, larginine hcl] | 91.52% | –
Nc1c[n+](N2CCOCC2)no1 [ONC0003799, linsidomine] | 49.48% | –
CC(C)[C@@H]1CC[C@@H](C)C[C@H]1O [ONC0003141, levomenthol] | 69.71% | –
C/C(O)=C(\C#N)C(=O)Nc1ccc(C(F)(F)F)cc1 [ONC0000878, teriflunomide] | 64.9% | –
NCCNc1ccc(NCCN)c2c1C(=O)c1ccncc1C2=O.O=C(O)/C=C\C(=O)O.O=C(O)/C=C\C(=O)O [ONC0000916, pixantrone dimaleate] | 85.22% | –
CCCCCC(C)N (stereo not shown) [ONC0003207, tuaminoheptane sulfate] | 110.6% | –
CCN(CC)C(=O)N[C@H]1CC2c3cccc4[nH]cc(c34)CC2N(C)C1 (stereo partly shown) [ONC0002019, terguride] | 81.88% | –
CC(=O)OC[C@H](N)C(=O)O.Cl [ONC0000420, oacetyllserine hcl] | 77.43% | –
CC/C=C\C/C=C\C/C=C/C/C=C\C/C=C\C/C=C\CCC(=O)OCC [ONC0002811] | 151.6% | –
Cc1cccc(Oc2nc3c(C)cccn3c(=O)c2/C=C(\C#N)c2nc3ccccc3s2)c1 [ONC0001281, ccg63802] | 68.65% | –
C[C@H]1OC(O)[C@H](O)[C@H](O)[C@H]1O (stereo partly drawn) [ONC0004779, l rhamnose monohydrate] | 103.9% | –
CC(C)NC(=O)COc1cccc(-c2nc(Nc3ccc4[nH]ncc4c3)c3ccccc3n2)c1 [ONC0001882, slx2119] | 46.69% | –
CC[C@H](C)[C@H](NC(=O)[C@H](Cc1ccc(O)cc1)NC(=O)[C@@H](NC(=O)[C@H](CCCNC(=N)N)NC(=O)[C@@H](N)CC(=O)O)C(C)C)C(=O)N[C@@H](Cc1cnc[nH]1)C(=O)N1CCC[C@H]1C(=O)N[C@@H](Cc1ccccc1)C(=O)O [ONC0002134, angiotensin ii human] | 79.83% | –
CC/C(=C(/CC)c1ccc(O)cc1)c1ccc(O)cc1 [ONC0003197, diethylstilbestrol] | 93.2% | –
[N-]=[N+]=N[C@]1(CO)O[C@@H](n2ccc(N)nc2=O)[C@@H](O)[C@@H]1O [ONC0000950, ro9187] | 66.7% | –
